Reference: PubChem BioAssay (NCI)
About 83,000 compounds went through this panel and 20% of them were active in at least one assay; those are over-represented in the sample as a whole.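 Values shown are percent growth following 48 h exposure of cells in 96-well plates to a single concentration of compound; below 10 was considered active.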 Unmarked numbers belong to inactive results. The source made the active and inactive calls.

What follows are compounds tested on NCI-H522 lung (assay: NCI-60 one-dose screen, 48 h (100 = growth as untreated, 0 = no growth, -100 = all killed)). Conditions: 10 µM unless noted.
Procedure: Growth inhibition of the NCI-H522 human Non-Small Cell Lung tumor cell line is measured as a screen for anti-cancer activity. Cells are grown in 96 well plates and exposed to the test compound for 48 hours. Compounds are tested at a single concentration, which is 10^-5 M for most compounds. The reported endpoint is percent growth (GI% or GIPRCNT), where numbers from 0 - 100% represent growth inhibition, and numbers from -100% - 0 represent cell death. For example, a value of 40 represents 60% growth inhibition. A value of 0 means no net growth occurred over the course of the experiment. A value of -40 indicates 40% of cells at the beginning of the experiment died by the end of the experiment. A value of -100 means all cells are dead at the end of the experiment.
NCI-60 Human Tumor Cell Lines Screen was performed using the standard one-dose NCI protocol, which is described in more detail at https://dtp.cancer.gov/discovery_development/nci-60/default.htm.
Compounds with GIPRCNT values below 10 were considered active. Activity score was based on GIPRCNT using the following formula: […]
Score is 0 for GIPRCNT values of 100 or above, 50 for GIPRCNT values of 0, and 100 for GIPRCNT values of -100.

SMILES | growth
O=C(CCl)N1c2ccccc2Oc2ccc3ccccc3c21 | -83.1% (active)
O=C(Nc1ccccc1)c1cc2ccccc2s1 | 82.4%
CN(C)N1C(=O)c2c(Cl)c(Cl)c(Cl)c(Cl)c2C1=O | 94.2%
O=C1OCC2=C1C(c1ccccc1)c1cc3c(cc1N2CCO)OCO3 (stereo not given) | -23.7% (active)
O=C(NNC(=O)c1cccc(Cl)c1)c1ccccc1 | 111%
CCN(CC)c1ccc(/C=N/NC(=O)c2ccc(S(C)(=O)=O)cc2)c(O)c1 | 9.91% (active)
Cc1cc(N)cc(C)c1-c1c(Br)cc(N)cc1Br | -9.5% (active)
O=C(Nc1cccc(Cl)c1)Nc1ccccc1Cl | 42.6%
C#C[C@]1(O)CC[C@H]2[C@@H]3CC=C4c5sc(-c6cccc(Br)c6)nc5CC[C@]4(C)[C@H]3CC[C@@]21C | 62.3%
COc1cc(C2CC(c3ccc(Cl)cc3)=NN2C(C)=O)ccc1Oc1nc2c(c(=O)n(C)c(=O)n2C)n1C (stereo not given) | 92.5%
CC(=O)NC1C(O[C@H]2C[C@H]3[C@@H]4CC=C5C[C@@H](O)CC[C@]5(C)[C@H]4CC[C@]3(C)[C@H]2[C@H](C)C(=O)CCC(C)C)OCC(O)C1O (stereo not given in full) | 66.7%
CCCCOC(=O)c1cc(O)c(O)c(O)c1 | -1.17% (active)
CC1=CCC2C1CC=C(C)C(CC[C@H]1[C@@](C)(O)CCC3OC(C)(C)[C@H](OC(=O)c4ccccc4)CC[C@@]31C)C2(C)C (stereo not given in full) | 67.8%
COc1ccc(Cl)cc1Nc1nc(C(F)(F)F)ccc1C(=O)NN | 12.9%
O=C1NN(C(=O)c2ccccc2)C(c2ccc(Cl)c(Cl)c2)=C/C1=C\c1ccccc1[N+](=O)[O-] | -11.1% [6.75 µM] (active)
O=[N+]([O-])c1ccc(SSc2ccc([N+](=O)[O-])cc2Cl)c(Cl)c1 | 85.1%
COc1cc(C2CC(c3ccc(Cl)cc3)=NN2C=O)ccc1Oc1ccnc2cc(Cl)ccc12 (stereo not given) | 47.2%
CS(=O)(=O)c1ccc(C(=O)N/N=C/c2ccccc2O)cc1 | 15.1%
O=C1/C(=C/c2cc(F)cc(F)c2)Cc2cc(F)cc(F)c21 | 83.3%
CC1=C(/C=C/C(C)=C/C=C(C(=O)O)\C(C)=C\C(=O)O)C(C)(C)CCC1 | 77.9%

SMILES | growth
CCOC(=O)c1ccc(NC(=O)CSC(N)=O)cc1 | 72.8%
O=C(CSc1nc2c(n1Nc1ccccc1)-c1ccccc1SC2)Nc1nccs1 | 95.2%
COC(=O)OC1C(O[C@H]2C[C@H]3[C@@H]4CC=C5C[C@@H](O)CC[C@]5(C)[C@H]4CC[C@]3(C)[C@H]2[C@H](C)C(=O)CCC(C)C)OCC(O)C1OC1OCC(O)C(O)C1OC(=O)c1ccc(OC)cc1 (stereo not given in full) | -49.8% (active)
COc1ccc(Oc2nc(Nc3ccc(N4CCOCC4)cc3)ncc2NC(=O)Nc2cccc(OC)c2)cc1 | 23.7%
CCN(CC)CCCC(C)Nc1c(-c2ccccc2)cnc2cc(Cl)ccc12 (stereo not given) | 50.1%
O=C(/C=C/c1cn(-c2ccccc2)nc1-c1ccccc1)OCc1cn(-c2cccc([N+](=O)[O-])c2)nn1 | 60.4%
COc1ccc(-c2cc(-c3ccc(OC)cc3)c3sc(=O)[nH]c3n2)cc1 | 69.1%
Cc1ccccc1NC(=O)c1sc2nc3c(cc2c1N)C(=O)CCC3 | 12.5%
CC(C)CCSc1nc(-c2ccc(F)cc2)c(C#N)c(N2CCCCC2)n1 | 78.8%
N=C(N)c1ccc(NCCNc2ccc(C(=N)N)cc2)cc1 | 92.9%
CNC(=O)c1c(NC(=O)c2ccc(C(C)C)cc2)sc2c1CCC(=O)C2 | -26.3% (active)
CCn1c(Cc2ccccc2Nc2c(Cl)cccc2Cl)nnc1SCC(=O)Nc1ccccc1C(F)(F)F | 55.5%
Cc1ccc(NC(=O)c2sc3nc4c(cc3c2N)C(=O)CCC4)cc1Cl | 96.1%
COc1cccc(-c2nc3sccn3c2-c2ccnc(NCCN3CCCNS3(=O)=O)n2)c1 | 92.2%
C#CCO[C@H]1CC[C@H](OCC#C)[C@@H]2[C@H]1[C@H]1C[C@@H]3[C@@]4(C)CCC[C@@](C)(C(=O)OC)[C@@H]4CC[C@@]23C=C1C(C)C | -66.5% (active)
O=C(/C=C/c1ccco1)c1ccccc1O | 88.3%
CSc1nc(N)c2[nH]c(-c3cc4ccccc4[nH]c3=O)nc2n1 | 57.2%
c1csc(-c2cnc3nonc3n2)c1 | 70.7%
COc1ccc2c(c1)N(Cc1ccc(Cl)cc1)CCC2N1CCCC1=O (stereo not given) | 32%
Nc1c(Br)cc2c(c1Br)Cc1cc(Cl)ccc1-2 | 102%
